According to the supplement of paper PMC10849652:
Of roughly 7,900 targets only a part is listed; those with a hit were picked by preference. About 0.6% of all pairs of compound and target were hits. Unmarked numbers belong to inactive results.

Columns and labels:
Test in all cases: log2 fold change, soluble protein after heating vs DMSO (PISA); higher = thermal stabilisation; K562 cells, 10 uM, 30 min; active = over 0.2 and 3.5 SD of the protein, either way, in both replicates (recomputed)
bafetinib = compound: Cc1ccc(NC(=O)c2ccc(CN3CC[C@H](N(C)C)C3)c(C(F)(F)F)c2)cc1Nc1nccc(-c2cncnc2)n1 [bafetinib]
In short: (§1)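 Values are thermal stability changes relative to control samples and are taken from duplicates. They are stated as log2 fold changes. Before quantification by TMTpro 16plex LC-MS/MS with equalised channel sums, K562 cells at 2×10^6 cells/mL were treated with 10 μM compound for 30 min, heated in aliquots for 3 min across 48°C-58°C, pooled, extracted in PBS with 0.5% NP-40 at 4°C, and centrifuged at 21,000xg for 90 min to give the soluble supernatant.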

[1] = compound: Cc1cccc(CC(=O)N2CCc3c2ccc(-c2cn(C)c4ncnc(N)c24)c3F)n1
In short: as §1

nilotinib = compound: Cc1cn(-c2cc(NC(=O)c3ccc(C)c(Nc4nccc(-c5cccnc5)n4)c3)cc(C(F)(F)F)c2)cn1 [nilotinib]
In short: as §1

[2] = compound: Cc1nc(Nc2n[nH]c3c2CN(C(=O)N[C@H](CN(C)C)c2ccccc2)C3(C)C)c2sccc2n1
In short: as §1

dasatinib = compound: Cc1nc(Nc2ncc(C(=O)Nc3c(C)cccc3Cl)s2)cc(N2CCN(CCO)CC2)n1 [dasatinib]
In short: as §1

[3] = compound: Cc1ncc(-c2ccnc(Nc3ccc(S(C)(=O)=O)cc3)n2)n1C(C)C
In short: as §1

[4] = compound: Cn1cc(-c2ccc3c(c2)CCN3C(=O)Cc2cccc(C(F)(F)F)c2)c2c(N)ncnc21
In short: as §1

[5] = compound: Cn1cc(-c2ccc3nnc(C(F)(F)c4ccc5ncccc5c4)n3n2)cn1
In short: as §1

tipifarnib = compound: Cn1cncc1[C@@](N)(c1ccc(Cl)cc1)c1ccc2c(c1)c(-c1cccc(Cl)c1)cc(=O)n2C [tipifarnib]
In short: as §1

mubritinib = compound: FC(F)(F)c1ccc(/C=C/c2nc(COc3ccc(CCCCn4ccnn4)cc3)co2)cc1 [mubritinib]
In short: as §1

Chain of UniProt Q6UB28 (Q6UB28 whole entry, looked up): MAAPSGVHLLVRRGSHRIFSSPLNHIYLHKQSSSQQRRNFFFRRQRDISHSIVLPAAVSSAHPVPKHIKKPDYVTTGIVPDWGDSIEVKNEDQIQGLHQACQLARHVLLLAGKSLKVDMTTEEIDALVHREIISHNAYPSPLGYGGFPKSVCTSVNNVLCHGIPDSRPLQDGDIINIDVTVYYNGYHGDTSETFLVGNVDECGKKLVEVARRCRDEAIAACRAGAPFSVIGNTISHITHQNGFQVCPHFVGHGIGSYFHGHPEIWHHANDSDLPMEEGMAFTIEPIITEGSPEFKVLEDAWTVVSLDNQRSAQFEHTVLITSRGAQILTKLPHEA
Chain of UniProt Q7L590 (Q7L590 whole entry, looked up): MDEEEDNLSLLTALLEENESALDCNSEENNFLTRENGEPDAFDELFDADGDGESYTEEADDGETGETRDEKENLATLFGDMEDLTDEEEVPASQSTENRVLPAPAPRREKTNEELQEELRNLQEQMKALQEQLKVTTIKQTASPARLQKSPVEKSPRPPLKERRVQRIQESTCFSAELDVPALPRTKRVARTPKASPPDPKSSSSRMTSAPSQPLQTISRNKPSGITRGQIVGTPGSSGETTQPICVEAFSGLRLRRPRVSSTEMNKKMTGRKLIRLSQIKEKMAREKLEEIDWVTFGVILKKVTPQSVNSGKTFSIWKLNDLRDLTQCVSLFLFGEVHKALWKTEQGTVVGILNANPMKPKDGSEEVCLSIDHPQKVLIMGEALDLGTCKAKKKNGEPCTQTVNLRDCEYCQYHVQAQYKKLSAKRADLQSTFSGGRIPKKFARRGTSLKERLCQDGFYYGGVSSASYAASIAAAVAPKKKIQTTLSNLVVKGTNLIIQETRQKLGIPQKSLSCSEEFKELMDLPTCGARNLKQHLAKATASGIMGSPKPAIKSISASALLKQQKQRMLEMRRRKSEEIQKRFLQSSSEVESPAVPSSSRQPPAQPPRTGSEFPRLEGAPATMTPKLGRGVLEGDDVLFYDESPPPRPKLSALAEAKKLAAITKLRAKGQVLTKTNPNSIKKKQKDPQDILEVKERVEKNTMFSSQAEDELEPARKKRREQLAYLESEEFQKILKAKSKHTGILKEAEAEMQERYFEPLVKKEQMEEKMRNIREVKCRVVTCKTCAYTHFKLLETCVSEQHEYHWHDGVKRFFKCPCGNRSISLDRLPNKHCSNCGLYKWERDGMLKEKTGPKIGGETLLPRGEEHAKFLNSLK
Chain of UniProt Q14680 (Q14680 whole entry, looked up): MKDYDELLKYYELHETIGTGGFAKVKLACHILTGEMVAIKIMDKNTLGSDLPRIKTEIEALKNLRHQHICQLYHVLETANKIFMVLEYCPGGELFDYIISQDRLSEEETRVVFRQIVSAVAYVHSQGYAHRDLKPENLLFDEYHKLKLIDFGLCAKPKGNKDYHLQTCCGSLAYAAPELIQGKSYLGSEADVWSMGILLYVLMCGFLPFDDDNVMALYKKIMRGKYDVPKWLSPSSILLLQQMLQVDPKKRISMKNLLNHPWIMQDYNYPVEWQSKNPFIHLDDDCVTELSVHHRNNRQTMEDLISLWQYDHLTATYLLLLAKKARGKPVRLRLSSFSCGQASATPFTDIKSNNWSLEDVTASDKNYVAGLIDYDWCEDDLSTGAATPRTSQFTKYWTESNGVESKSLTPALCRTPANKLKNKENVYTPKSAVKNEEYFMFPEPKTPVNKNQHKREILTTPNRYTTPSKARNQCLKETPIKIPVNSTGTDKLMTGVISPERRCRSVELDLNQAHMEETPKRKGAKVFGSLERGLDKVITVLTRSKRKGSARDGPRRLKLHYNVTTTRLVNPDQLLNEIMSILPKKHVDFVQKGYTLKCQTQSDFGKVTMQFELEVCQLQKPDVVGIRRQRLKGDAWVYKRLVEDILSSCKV
Chain of UniProt Q9HCC0 (Q9HCC0 whole entry, looked up): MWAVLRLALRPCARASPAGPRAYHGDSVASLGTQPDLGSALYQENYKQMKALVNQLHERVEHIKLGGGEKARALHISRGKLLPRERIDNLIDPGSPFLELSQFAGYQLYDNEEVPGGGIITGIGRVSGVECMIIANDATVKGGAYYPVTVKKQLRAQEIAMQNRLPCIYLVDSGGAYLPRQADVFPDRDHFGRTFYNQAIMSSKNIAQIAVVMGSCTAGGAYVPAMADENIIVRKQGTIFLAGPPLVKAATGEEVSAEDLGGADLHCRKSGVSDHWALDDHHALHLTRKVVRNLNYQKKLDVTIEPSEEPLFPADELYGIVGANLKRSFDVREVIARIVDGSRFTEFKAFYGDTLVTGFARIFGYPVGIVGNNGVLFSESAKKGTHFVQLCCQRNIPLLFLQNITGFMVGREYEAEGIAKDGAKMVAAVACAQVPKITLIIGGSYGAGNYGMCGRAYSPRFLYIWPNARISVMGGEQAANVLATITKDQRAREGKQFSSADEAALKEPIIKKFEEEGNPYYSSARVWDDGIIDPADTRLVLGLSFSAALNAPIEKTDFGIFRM
Chain of UniProt Q9UI26 (Q9UI26 whole entry, looked up): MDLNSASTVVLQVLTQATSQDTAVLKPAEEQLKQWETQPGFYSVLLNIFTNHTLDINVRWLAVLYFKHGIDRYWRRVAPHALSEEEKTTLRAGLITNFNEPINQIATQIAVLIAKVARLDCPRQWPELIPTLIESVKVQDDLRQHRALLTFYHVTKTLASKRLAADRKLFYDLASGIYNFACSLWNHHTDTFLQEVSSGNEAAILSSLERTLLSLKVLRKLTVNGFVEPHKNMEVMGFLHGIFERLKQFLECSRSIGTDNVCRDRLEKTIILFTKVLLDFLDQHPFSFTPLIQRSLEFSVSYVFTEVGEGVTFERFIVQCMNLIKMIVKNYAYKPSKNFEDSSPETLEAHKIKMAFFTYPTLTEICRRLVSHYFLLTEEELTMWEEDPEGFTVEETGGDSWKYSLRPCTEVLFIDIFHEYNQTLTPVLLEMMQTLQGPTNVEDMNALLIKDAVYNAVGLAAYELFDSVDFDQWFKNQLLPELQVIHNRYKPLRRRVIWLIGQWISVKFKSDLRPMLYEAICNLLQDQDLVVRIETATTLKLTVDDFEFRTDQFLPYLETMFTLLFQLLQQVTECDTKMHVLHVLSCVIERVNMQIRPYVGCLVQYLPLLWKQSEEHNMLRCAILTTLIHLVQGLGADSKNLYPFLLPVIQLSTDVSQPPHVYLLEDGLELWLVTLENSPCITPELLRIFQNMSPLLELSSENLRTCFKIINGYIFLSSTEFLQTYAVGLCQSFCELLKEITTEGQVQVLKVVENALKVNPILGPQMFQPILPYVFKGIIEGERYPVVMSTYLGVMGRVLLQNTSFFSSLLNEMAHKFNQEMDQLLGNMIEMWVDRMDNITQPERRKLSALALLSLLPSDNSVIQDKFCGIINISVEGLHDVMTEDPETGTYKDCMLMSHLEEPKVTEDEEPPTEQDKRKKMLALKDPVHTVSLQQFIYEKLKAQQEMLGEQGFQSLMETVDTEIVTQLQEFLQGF
Chain of UniProt Q8NHS3 (Q8NHS3 whole entry, looked up): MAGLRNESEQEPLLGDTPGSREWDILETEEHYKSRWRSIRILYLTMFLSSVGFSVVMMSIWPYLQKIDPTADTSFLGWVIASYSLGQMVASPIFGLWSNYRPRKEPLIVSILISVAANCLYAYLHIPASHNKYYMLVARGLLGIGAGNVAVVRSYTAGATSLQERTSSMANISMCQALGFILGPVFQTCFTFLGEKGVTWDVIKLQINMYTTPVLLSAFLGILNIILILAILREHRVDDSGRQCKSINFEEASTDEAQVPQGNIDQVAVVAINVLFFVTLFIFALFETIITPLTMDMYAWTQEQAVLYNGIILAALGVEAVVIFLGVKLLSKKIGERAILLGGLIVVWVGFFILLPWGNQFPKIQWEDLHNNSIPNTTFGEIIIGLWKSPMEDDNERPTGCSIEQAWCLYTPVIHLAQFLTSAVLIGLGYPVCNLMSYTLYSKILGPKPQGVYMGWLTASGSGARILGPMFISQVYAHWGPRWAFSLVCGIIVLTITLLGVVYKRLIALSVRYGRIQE
Chain of UniProt Q9BQD3 (Q9BQD3 whole entry, looked up): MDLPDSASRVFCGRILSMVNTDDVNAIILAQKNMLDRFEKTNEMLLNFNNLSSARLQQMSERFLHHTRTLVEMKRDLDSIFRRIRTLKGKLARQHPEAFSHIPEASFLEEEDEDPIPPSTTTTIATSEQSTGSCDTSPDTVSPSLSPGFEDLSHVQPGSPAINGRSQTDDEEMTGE
Chain of UniProt O43513 (O43513 whole entry, looked up): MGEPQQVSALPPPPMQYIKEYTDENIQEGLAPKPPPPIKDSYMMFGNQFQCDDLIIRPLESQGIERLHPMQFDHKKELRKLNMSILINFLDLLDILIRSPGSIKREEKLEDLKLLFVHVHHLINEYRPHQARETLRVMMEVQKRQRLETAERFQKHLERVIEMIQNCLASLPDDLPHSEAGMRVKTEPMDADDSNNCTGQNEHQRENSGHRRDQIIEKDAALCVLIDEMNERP
Chain of UniProt P13473 (P13473 whole entry, looked up): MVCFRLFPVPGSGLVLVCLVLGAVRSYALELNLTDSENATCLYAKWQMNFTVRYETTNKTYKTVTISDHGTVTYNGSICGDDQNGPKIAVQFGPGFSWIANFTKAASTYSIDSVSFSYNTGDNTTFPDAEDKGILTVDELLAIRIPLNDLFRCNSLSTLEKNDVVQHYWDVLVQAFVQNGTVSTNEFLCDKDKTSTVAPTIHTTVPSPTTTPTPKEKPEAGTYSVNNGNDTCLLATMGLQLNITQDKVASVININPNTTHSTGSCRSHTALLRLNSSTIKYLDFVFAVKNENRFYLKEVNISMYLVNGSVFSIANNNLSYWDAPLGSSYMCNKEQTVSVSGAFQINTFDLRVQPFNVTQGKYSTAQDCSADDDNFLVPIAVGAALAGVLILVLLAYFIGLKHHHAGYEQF
Chain of UniProt Q96LU5 (Q96LU5 whole entry, looked up): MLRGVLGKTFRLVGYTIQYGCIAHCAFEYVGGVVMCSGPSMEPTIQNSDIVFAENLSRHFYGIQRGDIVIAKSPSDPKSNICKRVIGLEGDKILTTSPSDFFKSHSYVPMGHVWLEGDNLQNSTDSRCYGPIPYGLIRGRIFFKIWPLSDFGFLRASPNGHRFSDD

Row | Target | log2 fold change (bafetinib) | log2 fold change [1] | log2 fold change (nilotinib) | log2 fold change [2] | log2 fold change (dasatinib) | log2 fold change [3] | log2 fold change [4] | log2 fold change [5] | log2 fold change (tipifarnib) | log2 fold change (mubritinib)
1 | MCCC2 (UniProt Q9HCC0) | -0.047 | -0.062 | 0.035 | -0.012 | 0.058 | -0.047 | 0.04 | 0.028 | -0.005 | -0.015
2 | MAPK14 isoform 2 (UniProt Q16539) | 1.73 (active) | -0.038 | 1.67 (active) | 0.176 | 1.37 (active) | 0.037 | -0.071 | -0.02 | -0.049 | 0
3 | IPO11 isoform 2 (UniProt Q9UI26) | -0.056 | 0.045 | 0.012 | -0.03 | -0.049 | 0.039 | -0.008 | -0.029 | -0.132 | 0.069
4 | LMNB2 (UniProt Q03252) | -0.067 | -0.078 | 0.022 | -0.077 | 0.101 | -0.158 | 0.015 | -0.007 | 0.166 | -0.043
5 | KIF3A (UniProt Q9Y496) | 0.022 | -0.047 | -0.128 | 0.054 | -0.068 | 0.093 | 0.025 | -0.043 | -0.031 | 0.018
6 | MFGE8 (UniProt Q08431) | 0.024 | 0.002 | 0.168 | 0.008 | 0.049 | -0.039 | -0.057 | -0.029 | 0.033 | -0.096
7 | MFSD8 (UniProt Q8NHS3) | -0.006 | -0.12 |  |  | 0.061 |  | -0.007 | 0.017 | -0.042 | -0.002
8 | MFSD11 (UniProt O43934) | -0.047 | -0.032 | -0.038 | 0.046 | -0.004 | -0.119 | 0.17 |  | -0.047 | 0.063
9 | KXD1 (UniProt Q9BQD3) | -0.131 | 0.045 |  |  | -0.082 |  | 0.019 | 0.085 | 0.024 | 0.052
10 | LGALS8 isoform 2 (UniProt O00214) | 0.107 | 0.079 |  |  | 0.013 |  | -0.253 |  |  | -0.186
11 | MFF (UniProt Q9GZY8) | -0.065 | -0.049 | -0.057 | -0.073 | 0.014 | -0.017 | -0.011 | -0.05 | 0.073 | 0.035
12 | MCM10 (UniProt Q7L590) | 0.182 | -0.044 | 0.046 | -0.001 |  | -0.008 |  |  | -0.155 | 0.09
13 | IL27RA (UniProt Q6UWB1) | -0.098 |  | 0.086 | -0.06 | 0.055 | -0.006 | -0.039 | -0.109 | 0.159 | 0.005
14 | MASTL (UniProt Q96GX5) | 0.143 |  | 0.014 | 0.002 | -0.105 | 0.021 | -0.052 | 0.276 |  | -0.093
15 | MAN2B2 (UniProt Q9Y2E5) | -0.302 |  | -0.171 | 0.057 | 0.013 | -0.023 |  | -0.088 | 0.093 | 0.147
16 | LMBR1 isoform 3 (UniProt Q8WVP7) | -0.182 | 0.007 |  |  | 0.012 |  | 0.093 | -0.143 | -0.044 | 0.063
17 | MED8 isoform 2 (UniProt Q96G25) | -0.026 |  | 0.016 | -0.015 | 0.034 | -0.171 | -0.086 | 0.013 | 0.012 | -0.059
18 | MED12 isoform 2 (UniProt Q93074) | -0.112 | 0.044 | -0.038 | 0.068 | -0.24 | -0.058 |  | 0.003 | -0.071 | -0.103

Row | Target | log2 fold change (bafetinib) | log2 fold change [1] | log2 fold change (nilotinib) | log2 fold change [2] | log2 fold change (dasatinib) | log2 fold change [3] | log2 fold change [4] | log2 fold change [5] | log2 fold change (tipifarnib) | log2 fold change (mubritinib)
19 | KIF3B (UniProt O15066) | 0.007 | 0.122 |  |  | -0.06 |  | 0.002 | -0.048 | -0.07 | 0.115
20 | ILRUN (UniProt Q9H6K1) | -0.05 |  | -0.01 | -0.086 | -0.08 | 0.258 (active) | -0.013 | -0.039 | -0.023 | 0.029
21 | MED7 (UniProt O43513) | 0.191 |  | -0.029 | -0.041 | -0.063 | 0.094 | -0.05 | 0.069 | 0.271 | 
22 | METAP1D (UniProt Q6UB28) | -0.089 |  | -0.114 | 0.036 | 0.007 | 0.079 | -0.034 | -0.071 | -0.023 | 0.028
23 | MBLAC1 (UniProt A4D2B0) | -0.017 | 0.065 |  |  | -0.129 |  | 0.086 | -0.125 | 0.094 | -0.045
24 | MAGEA9 (UniProt P43362) | 0.03 | -0.02 | 0.021 | -0.006 | 0.074 | -0.034 | 0.065 | -0.024 | -0.008 | -0.048
25 | MELK (UniProt Q14680) | -0.06 | 0.086 | 0.033 | -1.04 (active) | -0.149 | 0.14 | -0.092 |  | 0.097 | 
26 | LAPTM4B (UniProt Q86VI4) | 0.024 | -0.137 |  |  |  |  |  |  |  | 0.017
27 | MGRN1 isoform 2 (UniProt O60291) | -0.07 | -0.227 |  |  |  |  | -0.149 | 0.027 | 0.2 | 
28 | LAMP2 isoform 2 (UniProt P13473) | -0.014 | -0.014 | 0.018 | -0.009 | -0.047 | 0 | 0.005 |  | 0.126 | 0.003
29 | MARK2 (UniProt E9PC69) | 0.116 |  | -0.007 | -0.451 | -0.158 | -0.031 | -0.038 | -0.088 | -0.215 | 
30 | IRAK4 (UniProt Q9NWZ3) | -0.047 | 0.236 (active) | -0.089 | -0.047 | -0.143 | -0.01 | 0.011 | 0.035 | -0.116 | -0.031
31 | IMMP1L (UniProt Q96LU5) | -0.024 |  | -0.044 | 0.059 | 0.098 | 0.03 | 0.068 | 0.071 | 0.02 | 0.048
32 | IL10RB (UniProt Q08334) | -0.079 | -0.031 | 0.026 | 0.151 | 0.068 | 0.105 |  |  | 0.126 | 
33 | MFSD1 isoform 6 (UniProt Q9H3U5) | -0.123 | 0.066 | -0.017 | 0.046 |  | -0.016 | -0.034 | 0.033 | 0.05 | 0.005
34 | MED22 (UniProt Q15528) | -0.137 |  | 0.019 | -0.048 | -0.009 | -0.011 | 0.102 | 0.059 |  | -0.043
35 | LNPEP (UniProt Q9UIQ6) | -0.056 | -0.007 | 0.017 | 0.026 | 0.033 | -0.024 | 0.014 | -0.007 | 0.008 | 0.035
